Assay outcomes from PubChem.
Shown is part of a subset that was picked to be rich in hits.
KDM5B inh: inhibitors of human KDM5B histone demethylase; KDM5B demethylase, FDH-coupled NADH fluorescence (FDH is formaldehyde dehydrogenase); Potency, µM (doses to about 57.7 µM), usual class: inhibitors; Q9UGL1; actives 2.6% (n = 220,000); active = well fitted inhibition curve with a large enough effect; note: nearly all actives have a fitted effect of over 70% in size
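Inhibition is measured as reduced NADH fluorescence generation from FDH coupling to formaldehyde release. Truncated KDM5BΔAP at 200 nM final acts on H3K4me3 peptide (12.5 µM in substrate mix) in pH 7.5 HEPES buffer with Tween-20, 30 min, room temperature.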
Each line names hits and unclear results; the compound was inactive in the other large screens.

CC(C)c1ccc(N2CC(C(=O)NCc3nc(C(C)C)no3)CC2=O)cc1 (centres undefined)	none
COC(=O)c1ccc(NC(=O)C2CCN(C(=O)c3ccc(F)cc3)CC2)cc1	none
Cc1ccc(C(=O)N2CCC(Oc3ccc(NC(=O)c4ccccc4)cn3)C2)cc1 (centres undefined)	none
COc1ccccc1-c1cc2c(nc1OC)nc(CC1CC1)n2C	KDM5B inh 40µM
CSCCC(NC(=O)C1CCC(C)CC1)C(=O)Nc1ccc2c(c1)OCO2 (centres undefined)	none
O=C(Nc1ccc(-c2nnc3n2CCCC3)cc1)C1CCCC1	none
CCOC(=O)c1c(NC(=O)c2cc(=O)c3ccccc3o2)sc(C)c1C	none
O=C(Nc1ccc(F)c(Cl)c1)c1nc2ccccc2nc1N1CCCCC1	none
Cc1cccc(NC(=O)c2cc(=O)c3cc(C)ccc3o2)c1	none
Cc1noc(C(C)Nc2ccc(N3CCCC3=O)c(Cl)c2)n1 (centres undefined)	none
COc1cccc(-n2ccn(Cc3c(F)cccc3Cl)c(=O)c2=O)c1	none
COC(=O)c1ccc(CCNC(=O)c2cccc(OC)c2)cc1	none
COc1ccc(C2C(C#N)=C(N)Oc3n[nH]c(C)c32)cc1COc1cc(C)c(Cl)c(C)c1 (centres undefined)	none
NC(=O)NC(=O)CCN1CCOC(c2cccc(Br)c2)C1 (centres undefined)	none
CCOc1ccc(S(=O)(=O)N2CCCC2c2ccc(Cl)cc2)cc1 (centres undefined)	none
c1cc(CN2CCOCC2)cc(-c2cnn3ccccc23)c1	KDM5B inh 32µM
CCc1ccc(C(=O)Nc2ccc(-c3nnc4n3CCCC4)cc2)cc1	none
COc1ccccc1NC(=O)c1c(C)oc2ccn(Cc3ccc(F)cc3)c(=O)c12	KDM5B inh 31.6µM
Cc1noc2c(N3CCOCC3)cc(-c3cccs3)nc12	none
COc1ccc(C(=O)c2c(C)oc3cc(C#N)c(C#N)cc23)cc1	none
Cc1oc(-c2ccccc2)nc1CC(=O)NCCc1cccc(F)c1	none
Cn1c(=O)[nH]c(=O)c2c1nc(N1CCNCC1)n2CCCc1ccccc1	none
COc1ccc(S(=O)(=O)N2CC[C@H]3NC(=O)N(c4ccc(Oc5ccccc5)cc4)C(=O)[C@H]32)cc1	none
Cc1ccc(-c2ncc(C(=O)N(C)Cc3nc(CC(C)C)no3)c(=O)[nH]2)cc1	none
O=C(C1CCCC1)N1CC2(CCCN(Cc3c[nH]c4ccccc34)C2)Cc2ccccc21 (centres undefined)	none
COc1ccccc1NC(=O)Cn1nc(-c2ccc(C)c(S(=O)(=O)N3CCOCC3)c2)ccc1=O	none
Cc1ccc(NN)c([N+](=O)[O-])c1	none
CCN1CCN(c2nc(Nc3ccc(C)cc3)c3nccnc3n2)CC1	none
O=[S+]([O-])(c1ccncc1)c1nnn2c1nc(NC1CCCC1)c1ccccc12	none
CCOC(=O)CCNC(=O)N1CCc2c(nc3cc(-c4ccccc4)[nH]n3c2=O)C1	KDM5B inh 28.2µM
O=C(c1n[nH]c2c1CCCC2)N1CCCC2(C1)Nc1cccnc1NC2=NC1CCCC1 (centres undefined)	KDM5B inh 25µM
COCCN1CC(CO)C2(CCN(C(=O)Cc3cccnc3)CC2)C1 (centres undefined)	none
CCOc1cccc(CNC(=O)[C@H]2CCC[C@H]2NC(=O)c2cnc(C)cn2)c1	none
CN1CCC2(C1)CN(CC1CCOCC1)c1ccc(C(=O)NCCCO)cc12 (centres undefined)	KDM5B inh 35µM
O=C(CN1CC2CC(C1)[C@H]1CCCC(=O)N1C2)NCc1ccccn1 (some centres undefined)	none
Cc1ccc(C)c(C(=O)COC(=O)c2cc(=O)c3ccccc3o2)c1	none
CC1=NOC2(CCN([S+](=O)([O-])c3ccccc3)C2)C1 (centres undefined)	none
Cc1ccc(CNC(=O)Cc2nn(C)c(=O)c3ccccc23)cc1F	none
COC1CCN(C(=O)C2(C)CN(Cc3ccccc3)Cc3ccc(Nc4ccccc4)nc32)CC1 (centres undefined)	KDM5B inh 31.6µM
CCN(CC)c1cc(CCC(=O)N(C)Cc2ccccc2)ccn1	KDM5B inh 22µM
Cc1ccc(NC(C)(C)C(=O)N2CCC3(CC2)CN(C)CCN3C)cc1	none
O=C(CCNc1c(-c2ccc(F)cc2)nc2cnccn12)N1CCCCC1	KDM5B inh 22.4µM
COc1ccc(-c2noc([C@@H]3Cc4nc[nH]c4CN3C(=O)CSCC(=O)O)n2)cc1	none
COC[C@@H]1CN(c2cnccn2)C[C@H]1C(=O)NCCc1ccncc1	KDM5B inh 25.1µM
CN(C)C[C@@H]1CN(c2ccncn2)C[C@H]1NC(=O)COc1ccc(Cl)cc1	none
O=C(CSc1ccc2nnc(CCNC(=O)c3ccccc3)n2n1)Nc1ccccc1	none
COCC(=O)N1CCC2(CC1)SCC(=O)N2c1ccc(OC)cc1	none
CN(C(=O)c1ccc2c(c1)NC(C)(COCC1CC1)CO2)c1ccccc1 (centres undefined)	none
COCCN1CCCC2(CCN(c3nc(C)nc4sccc34)C2)C1=O (centres undefined)	none
O=C(CSc1cc(Cl)ccc1Cl)NC1CCS(=O)(=O)C1 (centres undefined)	none
CCC(=O)Nc1nc2c(C)cc(NS(=O)(=O)c3cc(Cl)ccc3OC)cc2s1	none
CCOC(=O)CCCOc1cccn2c(=O)c(-c3cc(C)n(-c4ccccc4)n3)c(C)nc12	KDM5B inh 25µM
COCCC(=O)N1CCCC1c1nc(C2CCOCC2)no1 (centres undefined)	none
O=C1CCCC2=C1C(c1ccc(F)cc1F)Nc1nonc1N2 (centres undefined)	none
CS(=O)(=O)CCN1C[C@@H](C(=O)O)[C@H](c2cccnc2)C1	none
CC(=O)Nc1ccccc1-c1c(C)nn2c1N(Cc1ccccc1)CCC2	none
O=C(NC1CCCc2ccccc21)C1(c2ccccc2)CC1 (centres undefined)	none
Cc1nnc2ccc(-c3cccc(NC(=O)c4ccco4)c3)nn12	none
Cc1cc(N2CCC3(CCC(=O)N(CC4CCCO4)C3)CC2)nc(N)n1 (centres undefined)	none
Fc1ccccc1-c1noc(-c2nc(C3CC3)no2)n1	none
O=C(CCC(=O)c1cccs1)Nc1ccccc1N1CCCCC1	none
Cc1ccc2cccc(NC(=O)COc3ccc(C(C)C)cc3)c2n1	none
CC1(CCCCc2ccccc2)COc2ccc(C(=O)NCc3ccncc3)cc2N1 (centres undefined)	KDM5B inh 31.6µM
O=C(NCc1c[nH]c2ncccc12)c1ccc(C(F)(F)F)cc1	none
Cn1ncc2c(NCc3ccc(F)cc3)ncnc21	none
CC1(CCCCN2CCOCC2)COc2ccc(C(=O)Nc3ccc4[nH]ccc4c3)cc2N1 (centres undefined)	none
O=C(O)CCCCCCCCC#CC#CCCc1ccccc1	none
Cc1cc(C)n(CC(=O)N2CC(N(C)Cc3cccnc3)C2)n1	none
COc1ccccc1-c1nnc([C@H]2CCN(CC3CCCCC3)C2)o1	KDM5B inh 35.5µM
CN(CCCNC(=O)c1ccc2n[nH]nc2c1)Cc1ccccc1	none
Cc1cc2oc(=O)cc(CSc3nncn3C)c2cc1C(C)C	none
CC(C)(CNC(=O)C1(c2ccc(F)cc2)CCC1)C(N)=O	none
CCOC(=O)C1=C(CN2CCN(C(=O)OCC)CC2)NC(=O)NC1c1ccc(OC)c(COC)c1 (centres undefined)	none
CC(C)NC(=O)C1CN(Cc2ccccc2)C(=O)N1 (centres undefined)	none
O=C1NC2(CCN(C(=O)CCc3cccnc3)CC2)CC1c1ccccc1 (centres undefined)	none
CSCC(=O)N[C@H]1CCN2C(=O)N(c3ccc(C(C)C)cc3)C(=O)[C@@H]2C1	none
